Assay outcomes as filed in PubChem BioAssay.
HT1080 IDH1KD tx = kills HT-1080 cells with IDH1 knockdown; HT-1080 IDH1 knockdown viability, ATP luminescence, 48 h; Potency, µM (top dose mostly 46.1 µM), without a hit: at the top dose activity, negative = toxicity, actives largely listed as cytotoxic; 360,000 compounds, 2% hits; AID 686971;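 also: potency is read from the fitted curve at half-maximal effect; 0% = DMSO wells and -100% = cell-free medium wells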
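% activity derives from luminescence (CellTiter-Glo), normalised to DMSO and no-cell wells. HT-1080-IDH1KD cells, 750/well, had 48 h compound exposure at 37 °C.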
IL1B secr inh = inflammasome signaling inhibition, IL-1 beta readout; 360,000 compounds, 4.7% hits; AID 743279; activity change, % at 57.5 µM; THP-1 LPS/ATP IL-1B secretion, AlphaLISA, 16 h; hits give low values; in the data active = activity change below about -50%; inconclusive = mostly about -30% to -49%
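Secreted IL-1B measured by AlphaLISA bead assay after 16 h compound exposure of THP-1 cells; compounds (final up to 57.5 uM) added 1 h before LPS (250 ng/mL) and ATP (1.25 mM) stimulation; lower signal means less secretion.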
TDP1 cell CPT = DT40-hTDP1 cell growth loss with CPT | AID 686979 | 420,000 compounds, 12% hits | chicken DT40 Tdp1-/-;hTDP1 cells + 20 nM CPT, ATP luminescence, 48 h | Potency, µM (highest dose often 46.2 µM), inactives show at the highest dose activity change, negative = growth inhibition, hits mostly inhibitors; also: potency is read from the fitted curve at half-maximal effect; nearly all actives have a fitted effect of over 55% in size
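Cell growth measured by CellTiter-Glo luminescence after a minimum 48 h, 37 C compound exposure with 20 nM CPT in Tdp1-knockout DT40 cells stably expressing hTDP1, seeded 400/well; qHTS titration format.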
DT40 TDP1 no CPT = qHTS for Inhibitors of human tyrosyl-DNA phosphodiesterase 1 (TDP1): qHTS in cells in absence of CPT; DT40 Tdp1-/- hTDP1 cells, no CPT, ATP luminescence, 48 h; Potency, µM (titrated, usually from 46.2 µM), without a hit: top-dose activity change, negative = growth inhibition, usual class: inhibitors; 420,000 compounds, 15% hits; AID 686978, 2013; also: potency is read from the fitted curve at half-maximal effect; nearly all actives have a fitted effect of over 55% in size
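Growth of hTDP1-complemented DT40 Tdp1-knockout cells is measured by ATP luminescence after at least 48 hr compound exposure at 37 °C, with DMSO substituting for the 20 nM CPT used in the parallel screen.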
HT1080-NT tox = kills 2HG-producing HT-1080-NT fibrosarcoma cells; HT-1080-NT fibrosarcoma viability, CellTiter-Glo ATP luminescence, 48 h; Potency, µM (doses to about 46.1 µM), for the others: top-dose activity, negative = less viability, usual class: cytotoxic; 360,000 compounds, 1.6% hits;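 also: NT is the 2HG producing partner of a matched IDH1 knockdown line; potency is read from the fitted curve at half-maximal effect; 0% = DMSO-treated cells and -100% = media-only wells without cells; nearly all actives have a fitted effect of over 55% in size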
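Toxicity toward the 2HG-producing NT line was scored as %Activity, normalised to DMSO and no-cell wells, from CellTiter-Glo luminescence after 48 hours' treatment.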
* = called active by the depositor; ? = inconclusive; . = no result shown; [ ] = another dose, or the depositor's remark. Only some compounds are listed: those with a hit (about 19% of all), similar ones and a draw of the others. Unless noted, calls follow the shape of the dose curve; as a rule, active = well fitted curve in the direction sought with a large enough effect; inconclusive = small, poorly fitted or top-dose-only effect, or another doubt; inactive = no such curve, though single readings can be large; an effect the other way counts as inactive or inconclusive. Unless noted, % is scaled to controls: 0 for no effect and ±100 for the full control effect.

SMILES | HT1080 IDH1KD tx | IL1B secr inh | TDP1 cell CPT | DT40 TDP1 no CPT | HT1080-NT tox
CCC(=O)N1c2ccccc2CC1C(=O)NCCN1CCN(c2cc(Cl)ccc2C)CC1 (stereo not given) | . | . | 21µM* | ? | .
Cc1ccc2c(c1)cc1c(=O)n(CC(=O)NC3CCCCC3)nc(C)n12 | . | . | -10% | -14% | .
CC(C)c1ccc(NC(=O)Nc2nc(C(N)C3CCCCC3)cs2)cc1 (stereo not given) | 21µM* | -113* | ? | ? | ?
COC(=O)c1ccc(CSc2ncnc3c2nnn3-c2ccc(F)cc2)o1 | 16% | 3 | -9% | -13% | 9%
COc1ccc(S(=O)(=O)Nc2cc3c(cc2NCc2ccccc2)n(C)c(=O)n3C)cc1 | . | . | 8.2µM* | ? | .
Cc1cccc(N2CCN(C(=O)c3c(C)oc4ncnc(N5CCCCC5)c34)CC2)c1C | . | . | 16µM* | 8.2µM* | .
COc1ccc(-c2nc(C(=O)NCCCN3CCOCC3)cc3c2[nH]c2ccccc23)cc1OC | -8% | -24 | 13µM* | 3.7µM* | -4%
Cc1ccc(S(=O)(=O)N(CC(=O)N2CCN(c3ccc(F)cc3)CC2)C2CCCCC2)cc1 | -9% | -3 | ? | 21µM* | 2%
Cc1sc2nc(C3CC3)nc(N3CCN(S(=O)(=O)c4ccc(F)cc4)CC3)c2c1C | ? | -22 | ? | 11µM* | 5%
O=C(Nc1nc2ccccc2s1)C1CCCN1S(=O)(=O)c1ccc(Cl)cc1 (stereo not given) | -23% | -23 | -8% | -14% | -13%
COc1ccccc1CNC(=O)c1ccc(N2CCOCC2)c([N+](=O)[O-])c1 | -5% | -55* | -25% | -7% | -8%
COc1ccc(Cc2nnc(NCCO)[nH]c2=O)cc1OC | 4% | 21 | 16µM* | 8.2µM* | 16%
Cc1ccccc1NC(=O)c1ccc(NS(=O)(=O)c2cc(C(C)(C)C)cc(C)c2C)cc1 | ? | -20 | ? | 15µM* | ?
Cc1ccc(C)c(C(=O)Nc2ccncc2)c1 | -5% | -3 | 4% | -12% | -3%
COc1ccc(N(CC(=O)N2CCN(c3ccc(F)cc3)CC2)S(=O)(=O)c2c(C)nn(C)c2C)cc1 | . | . | ? | 23µM* | .
CN1CCN(c2ccc(S(=O)(=O)N3CCCCC3)cc2NC(=O)COc2cccc(Cl)c2)CC1 | -2% | -52* | ? | ? | -5%
Cc1ccc(NC(=O)C2CCN(C(=O)c3ccccc3C)CC2)cc1 | -7% | 22 | 1% | -28% | -2%
CN(C)c1ccc(N=Nc2ccccc2C(=O)OCC(=O)NCC2CCCCC2)cc1 | -13% | ? | ? | 21µM* | -2%
O=C1ON(Cc2ccccc2)C(c2ccccc2)N1c1ccccc1 (stereo not given) | 23% | -1 | 6% | -10% | 15%
C=CCc1cc(Cl)ccc1OCCOCCNC(C)CC (stereo not given) | ? | -78* | ? | ? | 16µM*
COc1ccc(C(=O)NCC(c2cccnc2)N2CCc3ccccc32)cc1OC (stereo not given) | . | . | 15µM* | 21µM* | .
COC(=O)c1ccc(OCC2c3cc(OC)c(OC)cc3CCN2C(=O)c2ccco2)cc1 (stereo not given) | ? | -53* | 23µM* | 21µM* | -29%
CC(=O)N1CCc2cc(S(=O)(=O)CCC(=O)NCc3ccc(Cl)cc3)ccc21 | -13% | -9 | ? | 21µM* | -19%
CCNc1ncc2nc(-c3ccc(F)cc3)c(=O)n(C)c2n1 | . | . | ? | -24% | .
O=C(CSc1nnc(CNC(=O)c2ccco2)o1)Nc1ccccc1C(F)(F)F | 19% | -4 | 0% | 29% | 15%
SMILES | HT1080 IDH1KD tx | IL1B secr inh | TDP1 cell CPT | DT40 TDP1 no CPT | HT1080-NT tox
CCCN1CCN(C(=O)c2cn(CC(C)C)c(=O)c3cc(OC)c(OC)cc23)CC1 | 14% | 22 | -4% | -12% | ?
O=C1CCCN1CC(=O)N1CCCC(N2CCN(c3cccc(Cl)c3)CC2)C1 (stereo not given) | 0% | 0 | -17% | -3% | -1%
Cc1sc2nc(C3CC3)nc(SCC(=O)N3c4ccccc4CC3C)c2c1C (stereo not given) | ? | 0 | 16µM* | 21µM* | ?
CCOC(=O)C1=C(c2ccccc2)NC(N)=NC1c1ccc(OCc2ccc(C(=O)OC)cc2)cc1 (stereo not given) | 21µM* | -67* | ? | 13µM* | 23µM*
COc1ccc(C)cc1Nc1n[n+](-c2ccccc2)c(-c2c(Cl)cccc2Cl)s1 | ? | 0 | 21µM* | 13µM* | ?
COc1ccc(/C=C2\CCc3ccccc3C2=O)cc1Cn1nc(C)cc1C | ? | -51* | ? | ? | ?
CCN(CC)C(=O)N1CCC(NC(=O)c2ccccc2)CC1 | 0% | 12 | 12% | -16% | 11%
COc1ccccc1NC(=S)NC(=O)c1ccc(Cn2cc(Br)cn2)cc1 | ? | -6 | -15% | ? | -26%
CCC(Cc1ccccc1)NC(=O)CCn1cccc1 (stereo not given) | -21% | -2 | 18% | -15% | ?
COc1ccc(CNC(=O)C(c2ccco2)N(C(=O)c2ccccn2)c2ccccc2)cc1 (stereo not given) | -8% | -2 | 10µM* | 23µM* | 0%
COCCN(CC(=O)Nc1cccc(C)c1C)C(=O)c1cc(-c2ccncc2)nc2ccccc12 | 2% | -22 | ? | ? | 10%
O=C(Nc1cnccn1)c1ccc(F)cc1Cl | 2% | 10 | -16% | -20% | 2%
CC(C)n1nc(C(=O)Nc2nc3ccccc3[nH]2)c2ccccc2c1=O | -2% | -53* | ? | 15µM* | -19%
CCOc1cccc2cc(C(=O)NCc3ccc(C)cc3)c(=N)oc12 | -1% | ? | ? | 4.1µM* | 1%
CCc1noc(C)c1C(=O)N1CCCSC1=Nc1ccccc1 | -1% | -3 | 0% | -24% | 1%
CCOC(=O)C1=C(C)NC(SCc2cc(=O)[nH][nH]2)=C(C#N)C1c1cccs1 (stereo not given) | 12% | 16 | -8% | 2% | 5%
CC1CCCN(C(=O)Cn2nnc(-c3ccc(F)cc3)n2)C1 (stereo not given) | -4% | -10 | -25% | -20% | 0%
COc1ccc(N(C(=O)c2snc(C(N)=O)c2N)C(C(=O)NC2CCCCC2)c2ccc(C)o2)cc1 (stereo not given) | -8% | -50* | ? | 16µM* | ?
CN(c1ccccc1)S(=O)(=O)c1cccc(NC(=O)CSc2ncc(C(F)(F)F)cc2Cl)c1 | -13% | 5 | 9% | ? | -6%
CCCN=C1N(C)C[C@@H]2[C@@H]3C(=O)N(C)C(=O)[C@@H]3[C@](C)(C(=O)OC)N12 | 9% | 19 | 8% | 6% | 10%
COc1ccc(C(=O)Oc2c(Sc3ccc(Cl)cc3)c(C)nn2C(C)(C)C)cc1OC | . | . | 23µM* | ? | .
COC(=O)C1Cc2c([nH]c3ccccc23)C2CCC(=O)N12 (stereo not given) | 14% | -5 | 3% | 2% | -3%
